PubChem BioAssay (NCI)
This is part of a sample that, as a whole, favours compounds with a hit. Of some 83,000 tested, about 20% had one in any assay.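 In brief: 96-well plates, 48 h treatment, single concentration, percent growth endpoint.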 The source made the active and inactive calls. The calls were made as follows: active = growth percent below 10; inactive = the rest.

Columns and labels:
Test in all cases: NCI-60 one-dose screen, 48 h (100 = growth as untreated, 0 = no growth, -100 = all killed)
Details in all cases: 10 µM unless noted
[1] = system: SK-MEL-2 melanoma
[2] = system: SN12C renal
[3] = system: UO-31 renal
[4] = system: TK-10 renal
[5] = system: ACHN renal
[6] = system: CAKI-1 renal
[7] = system: A498 renal
[8] = system: CCRF-CEM leukemia
[9] = system: MOLT-4 leukemia
[10] = system: SR leukemia
[11] = system: RPMI-8226 leukemia
[12] = system: OVCAR-8 ovarian
[13] = system: OVCAR-5 ovarian
[14] = system: OVCAR-4 ovarian
[15] = system: SK-OV-3 ovarian
[16] = system: IGROV1 ovarian
[17] = system: HS 578T breast
[18] = system: NCI/ADR-RES ovarian
[19] = system: OVCAR-3 ovarian

Measured: growth

COC1=CC(c2ccc[nH]2)=N/C1=C\c1[nH]c(C)c(C(=O)CCC(=O)Oc2ccc3c(c2)CCC2C3CC[C@]3(C)[C@@H](O)CC[C@@H]23)c1C (some centres not stated)
inactive: [2] 17.3% | [4] 34.4% | [13] 27.7% | [14] 43.1% | [15] 51.1% | [16] 16.8% | [17] 20.4%
active: [1] 1.42% | [3] -61.9% | [5] -55.3% | [6] -39.3% | [7] -12.7% | [8] 0.176% | [9] -9.7% | [10] -17.6% | [11] -12.2% | [12] -3.79% | [18] 8.32%

COc1ccc(NC(=O)CSc2nc3ccccc3c(=O)n2Cc2cc(OC)c(OC)c(OC)c2)cc1
inactive: [1] 93% | [2] 79.6% | [3] 73.5% | [4] 96.5% | [5] 80.6% | [6] 95.6% | [7] 87.1% | [8] 90.1% | [9] 68.8% | [10] 82.3% | [11] 86% | [12] 91.9% | [13] 102% | [14] 82.8% | [15] 97% | [16] 99% | [17] 96.1% | [18] 84%

COc1cccc(-n2cc(-c3nc(Cl)c4ccccc4n3)nn2)c1
inactive: [1] 89.5% | [2] 95.2% | [3] 78.3% | [4] 105% | [5] 112% | [6] 99.1% | [7] 72.9% | [8] 103% | [9] 104% | [10] 97.9% | [11] 97.7% | [12] 109% | [13] 109% | [14] 98.7% | [15] 117% | [16] 96.5% | [19] 105% | [17] 110% | [18] 97.4%

Cc1ccc(C2=NN(c3ccc(S(N)(=O)=O)cc3)C(c3cn(-c4ccccc4)nc3-c3ccccc3)C2)cc1 (configuration not stated)
inactive: [1] 90% | [2] 30.7% | [3] 30.2% | [4] 84.2% | [5] 93% | [6] 94.7% | [8] 40.3% | [9] 18.7% | [10] 11.7% | [11] 39.7% | [12] 86.3% | [13] 115% | [14] 105% | [15] 93.4% | [16] 88.5% | [19] 56.1% | [17] 96.6% | [18] 90.6%
active: [7] -5.87%

CC1=CNNc2c3ncnc-3ncn21
inactive: [1] 111% | [2] 105% | [3] 90.6% | [4] 105% | [5] 99.8% | [6] 102% | [7] 95.7% | [8] 96.1% | [9] 91.9% | [10] 97.4% | [11] 103% | [12] 107% | [13] 101% | [14] 111% | [15] 103% | [16] 108% | [19] 105% | [17] 110% | [18] 105%

CN(C)c1ncc(-c2ccc(C(F)(F)F)cc2)c(NC2CCCCCC2)n1
inactive: [1] 56.6% | [2] 45.9% | [3] 31% | [4] 65.2% | [5] 16.5% | [6] 85.5% | [7] 81.2% | [8] 45.5% | [9] 76.5% | [10] 77.5% | [12] 49.8% | [13] 87.3% | [14] 45.4% | [15] 83.1% | [16] 78.6% | [19] 26.5% | [18] 82.1%
active: [11] 1.63%

Cc1cc(Nc2nc(-c3ccncc3)nc3ccccc23)n[nH]1
active: [6] -6.19% | [7] 4.45%
inactive: [1] 57.6% | [2] 61.6% | [3] 33.4% | [4] 62% | [5] 40.2% | [8] 67.6% | [9] 60.5% | [10] 18.3% | [11] 91.6% | [12] 101% | [13] 87.1% | [14] 52.4% | [15] 22.8% | [16] 16.3% | [19] 67.2% | [17] 22.6% | [18] 86.4%

O=C(CC(O)c1ccncc1)c1ccccc1 (configuration not stated)
inactive: [1] 57.1% | [3] 49.7% | [6] 86.2% | [7] 62.4% | [8] 99.9% | [9] 90.9% | [10] 82.1% | [11] 97.9% | [13] 104% | [15] 41.9% | [16] 18% | [18] 65.2%
active: [2] -22.2% | [4] -30.8% | [5] -28.5% | [12] -36.8% | [14] -29.2% | [19] -60.5% | [17] -21.8%

Cc1cccc(NC(=O)c2sc3nc4c(cc3c2N)CCCC4)c1
inactive: [1] 54.9% | [2] 51.8% | [3] 54.2% | [4] 70.7% | [5] 48.9% | [6] 40.8% | [7] 44.3% | [8] 19.4% | [9] 33.6% | [10] 17.3% | [11] 12.7% | [12] 52.1% | [13] 64.9% | [14] 71.7% | [15] 44% | [16] 54.6% | [17] 59.5% | [18] 11.1%
